Screening results from PubChem.
Nrf2 block: blocks Nrf2 signaling | Potency, µM (doses to about 46 µM), hits mostly inhibitors | 2.1% of 360,000 active | A549 ARE-Fluc reporter, luciferase luminescence, 18-24 h; further: nearly all actives have a fitted effect of over 60% in size
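In this cell-based qHTS, ARE-driven firefly luciferase in A549 cells reports Nrf2 activity; the luminescent signal after BugLite lysis is the measured value, with a prior CellTiter-Fluor read for cell health.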
Nrf2 ARE act: Nrf2 pathway activation | AREc32 ARE-luciferase reporter (MCF7-derived line), luminescence, 24 h | Potency, µM (titrated, usually from 46.1 µM), most hits filed as activators | 0.31% of 410,000 active | AID 624171; further: nearly all actives have a fitted effect of over 65% in size
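AREc32 cells carrying an ARE-driven firefly luciferase reporter were seeded at 1000 cells/well in OPTI-MEM with 5% FBS, then exposed to compound for 24 hr at 37 deg C. Luminescence was read with Steady-Glo after 30 min at RT.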
Rango dissoc inh: inhibitors of RanGTP-induced Rango-importin beta complex dissociation. Biochemical FRET Rango-importin beta, RanGTP-induced dissociation. Potency, µM (series often up to 46.1 µM). 0.071% of 340,000 active; calls by dose curve; further: nearly all actives have a fitted effect of over 45% in size
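Rango/importin beta premix (0.1/0.25 uM final), PBS + 1 mM DTT + 0.02% Tween-20 + 0.1% BSA; cpd 5 min RT; FRET pre-read; + RanGTP-RCC1 (0.6 uM Ran, 2 mM GTP, 0.2 uM RCC1); 45 min RT; FRET post-read, ex 430, em 486/530 nm.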
Rango complex inh: Rango-importin beta binding inhibition | Rango CFP/YFP FRET sensor + importin beta, 45 min | Potency, µM (highest dose often 92.2 µM) | 0.031% of 340,000 active; calls by dose curve; further: nearly all actives have a fitted effect of over 15% in size
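Inhibition scored from the CFP 486 nm/YFP 530 nm FRET ratio 45 min after adding 0.125 microM importin beta to 50 nM Rango biosensor preincubated 5 min with compound (room temperature, PBS with DTT, Tween-20, BSA). No-importin wells as positive control.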
A549 tox: A549 cytotoxicity, counter-screen for Nrf2 inhibitors; A549 ARE-Fluc cells, CellTiter-Fluor viability, 18-24 h; Potency, µM (doses to about 46 µM), hits mostly inhibitors; 0.16% of 390,000 active
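A549 ARE-Fluc cells in 5% FBS OPTI-MEM, 5000 cells/well, rested 2 h then exposed to compounds in concentration-response for 18-24 h at 37 °C. Viability by CellTiter-Fluor fluorescence (Ex 405/Em 525) after 30 min; luciferase luminescence (BugLite, 15 min, RT) read afterwards.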
Hits are given with their value; 0 = inactive; ? = inconclusive; - = no result shown; [ ] = remark or other dose. Shown are actives, neighbours in structure and some others; about 2.3% of the full set was active somewhere. Unless noted, the call rests on the fitted dose curve; in most records, active means well fitted curve in the direction sought with a large enough effect; inconclusive means small, poorly fitted or top-dose-only effect, or another doubt; inactive means no such curve, though single readings can be large; an effect the other way counts as inactive or inconclusive.

SMILES | Nrf2 block | Nrf2 ARE act | Rango dissoc inh | Rango complex inh | A549 tox
COc1ccc(CCNC(=O)[C@H](C)N2C(=O)N3CCc4c([nH]c5ccccc45)[C@@]3(C)C2=O)cc1OC | 16.4µM | 0 | ? | 0 | 0
CCN(CC)S(=O)(=O)c1ccc(NC(=O)NCc2noc3ccc(C)cc23)cc1 | 18µM | 0 | - | - | ?
CCCC1=Nc2cc(C(=O)NCCCOC(C)C)ccc2Sc2ccccc21 | 8.2µM | 0 | 0 | 0 | ?
CCCCN(C)C(=O)CSc1nc2ccccc2nc1Cc1ccc(C)cc1 | - | 0 | - | - | 0
NC(=O)c1sc(-c2ccsc2)cc1NS(=O)(=O)c1ccc(C(F)(F)F)cc1 | 15µM | 0 | 0 | 0 | 0
COc1ccc2c(c1)c[n+](C)c1c3cc(OC)c(OC)cc3ccc21 | - | 0 | - | - | -
COC(=O)c1cc(NC(=O)c2cc(C(C)(C)C)nn2Cc2ccc(F)cc2)ccc1N1CCOCC1 | 13µM | 0 | 0 | 0 | 0
CC1=CC(=O)C(Sc2ccc(C)cc2)=CC1=O | - | 13µM | - | - | -
COc1ccc(-[n+]2c(C)cc(/C=C3\Sc4ccccc4N3C)cc2C)cc1 | 0.231µM | 0 | ? | ? | 9.2µM
Cc1ccc(C(=O)C=CC=Cc2ccccc2)cc1 | - | 0 | - | - | -
Cc1cc(C(=O)Nc2cccc3c2O[C@@H](CN(C)S(C)(=O)=O)[C@H](C)CN([C@@H](C)CO)C3=O)n(C)n1 | 0 | 0 | 0 | 0 | 0
COc1ccc(OC)c(NC(=O)COc2coc(CN3CCc4ccccc43)cc2=O)c1 | ? | 0 | 0 | 0 | 0
Cc1cc(N2CCN(S(=O)(=O)c3ccc(Cl)c(Cl)c3)CC2)c2ccccc2n1 | 23µM | 0 | 0 | 0 | 0
CC(=O)N1CCCc2cc(S(=O)(=O)N3CCN(c4ccc(F)cc4)CC3)ccc21 | - | 0 | - | - | 0
COCCNC(=O)C/C(C)=N/NC(=O)C(=O)NC1CCCCC1 | ? | 0 | 0 | 0 | 0
Cc1ccccc1Cn1nnc2c1C(=O)c1ccccc1C2=O | ? | 0 | 0 | 0 | 0
Cc1cc(C)c2c(c1)/C(=c1/sc3n(c1=O)CN(c1ccccc1)CN=3)C(=O)N2 | 0 | 0 | 0 | 0 | 0
O=C(Cc1ccsc1)Nc1ccc(S(=O)(=O)C(F)F)cc1 | 0 | 0 | 0 | 0 | 0
CC(=O)c1ccc(-c2ccc([C@H]3[C@H]4C=CC[C@@H](C)[C@@H]4C(=O)N3Cc3ccccc3)c(F)c2)cc1 | ? | 0 | 0 | 0 | 0
CCCN1CCc2c(sc(NC(=O)C3CCN(S(=O)(=O)c4cccs4)CC3)c2C(N)=O)C1 | 0 | 0 | ? | ? | 0
COc1ccc(C2Nc3ccccc3C(=O)N2Cc2ccc(C(C)(C)C)cc2)cc1COc1ccc(NC(C)=O)cc1 (centres undefined) | 18µM | - | - | - | 0
O=C(O)c1cc2c([nH]c1=O)CCCC2 | 0 | 0 | 0 | 0 | 0
CCCc1nc2oc3ccccc3c(=O)c2c(=O)n1-c1ccc(C)cc1 | ? | 11µM | 0 | 0 | 0
CN(C)c1ccc(-c2nnc3n(Cc4ccccc4)c(=O)c4ccccc4n23)cc1 | 0 | 0 | - | - | 0
Cc1nc(-c2ccc(NC(=O)c3ccco3)cc2)cs1 | 7.3µM | 0 | 0 | 0 | 0
SMILES | Nrf2 block | Nrf2 ARE act | Rango dissoc inh | Rango complex inh | A549 tox
O=C(Nc1ccc(F)cc1)c1ccc(CN2CCc3ccccc3C2)cc1 | 5.8µM | 0 | 0 | 0 | 0
CCCCC(=O)Nc1ccc(C(=O)Nc2ccc(OC)cc2[N+](=O)[O-])cc1 | 20.6µM | 0 | ? | ? | ?
COc1ccc(C(=O)c2c(C(F)(F)F)oc3c2C(=O)c2ccccc2C3=O)cc1 | - | 0 | 0 | 0 | 7.3µM
CCn1c(SCC(=O)Nc2ccc(C)cc2Br)nnc1-c1nonc1NC(C)=O | 0 | 0 | - | - | 0
COc1ccc(NC(=O)C(C)Sc2cc(-c3ccccc3)nc(C)n2)cc1Cl (centres undefined) | 20.6µM | 0 | - | - | ?
O=c1oc2cc(O)ccc2cc1-c1nc2ccccc2o1 | - | 0 | - | - | -
CC(C)(C)c1ccccc1NC(=O)NC1CCN(Cc2c(F)cccc2Cl)CC1 | 0 | 0 | 0 | 0 | 0
CC(C)OCCCNC(=O)c1ccc2c(c1)NC(=O)c1ccccc1S2 | 21µM | 0 | 0 | 0 | 0
COc1ccc(CCNC(=O)[C@H](C)N2C(=O)N3CCc4c([nH]c5ccccc45)[C@@]3(C)C2=O)cc1 | 14.6µM | 0 | 0 | ? | 0
CCOc1c2ccc(C(=O)NCc3cc(C(F)(F)F)cc(C(F)(F)F)c3)cc2nn1CCOC | ? | 0 | 0 | 0 | 0
COC(=O)c1ccccc1S(=O)(=O)Nc1cc(=O)c2ccccc2[nH]1 | ? | - | - | - | 0
COc1ccc(C(=O)N2N=C(c3cccs3)CC2c2ccccc2O)cc1 (centres undefined) | 18µM | 0 | 0 | 0 | ?
